Out of some 290,000 compounds screened, about 2,300 (0.79%) were called active. Shown is part of a subset that was picked to be rich in actives. Values without a mark were called inactive. Cut-off read from the data, not from the text of the source: active = inhibition above about 22%; inactive = the rest.
Assay: cytotoxicity in IEC-6 intestinal epithelial cells, primary screen, cytotoxicity control for KLF5 inhibitor project, cell-based, luminescence (AID 1825);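 note: 0% = plate median of test compound wells and 100% = cytotoxic reference compound wells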
Conditions: IEC-6 cytotoxicity, luminescence viability; at 5 µM; active compounds read high

Compound | inhibition
COc1ccc(N2CCN(S(=O)(=O)c3ccc4c(c3)NC(=O)C(C)C(=O)N4)CC2)cc1 (stereo not drawn) | 1%
O=c1cc(-c2ccccc2)[nH]c2cc(F)ccc12 | 80.7% (active)
O=C(CN1C(=O)C2C3C=CC(C3)C2C1=O)NCC1COc2ccccc2O1 (stereo not drawn) | -0.7%
Cc1nc(Cl)c2oc3ccccc3c2n1 | -5.3%
O=C(Nc1cccc2cccnc12)c1cccc(Cl)c1 | 7.6%
COc1ccc(Oc2c(Cl)cnn(-c3ccccc3)c2=O)cc1 | 1.3%
CCOCCCNc1nc(-c2ccccc2)nc2ccccc12 | -4%
COc1ccc(NC(=O)c2cc(-c3ccc(C)cc3)on2)cc1 | 2.3%
NC(=O)Cn1cc(/C=N\NS(=O)(=O)c2ccccc2)c2ccccc21 | 1.4%
COc1ccc(CNS(=O)(=O)c2cc(-c3cc(C)no3)ccc2C(C)C)cc1 | 77.6% (active)
O=C(c1ccc(S(=O)(=O)N2CCCC2)cc1)N1CCN(c2ccccc2F)CC1 | 2.3%
Oc1cccc(/C=N/Nc2ccc(Cl)nn2)c1O | 99.5% (active)
COc1ccc(/C=C/c2noc(-c3ccccc3OC(C)=O)n2)cc1 | -0.4%
Cc1ccc(/C=N/NC(=O)COc2ccccc2-c2ccccc2)cc1 | 85.6% (active)
COCCN1C(=O)C(=O)/C(=C(/O)c2ccc(S(=O)(=O)N3CCOCC3)cc2)C1c1ccc(O)c(OC)c1 (stereo not drawn) | -5.5%
CCOc1c(Nc2cccc(Cl)c2)c(=O)c1=O | 23.4% (active)
CC1(C)C(C=C(Cl)Cl)C1C(=O)N(Cc1ccc(Cl)cc1)C1CCS(=O)(=O)C1 (stereo not drawn) | -12.5%
Cn1c(=O)cc(OCC(=O)N2CCN(c3ccccc3F)CC2)c2ccccc21 | -5.1%
O=C(Cc1ccc(-c2ccccc2)cc1)NC(c1ccccc1)c1ccccc1 | -1.8%
COc1ccc(C(=O)Nc2ccc(NC(=O)C(C)C)nc2)cc1 | -0.5%
COc1ccc(Cl)cc1NC(=O)CN(C)Cc1ccc(OC)c(OC)c1 | 5.1%

Compound | inhibition
Cc1cc(C(=O)NC2CCCc3c2cnn3-c2cccc(C)c2C)c(C)o1 (stereo not drawn) | 4.8%
NS(=O)(=O)c1cccc(NC(=O)CSc2nc3ccccc3n2-c2ccccc2)c1 | -1.5%
Cc1cccc(CNS(=O)(=O)c2ccc(-c3cnc(C4CC4)o3)cc2)c1 | 4.4%
Cn1c(Nc2cccc(Cl)c2)nc2ccccc21 | 4.2%
COCCNc1cc(-c2ccccc2)nc2cc(-c3cccc(F)c3)nn12 | 2.5%
CC(=O)NC1=NN(C(C)=O)C(C)(c2ccc(Cl)s2)S1 (stereo not drawn) | 23.7% (active)
Cc1ccc(CNC(=O)C2CC(c3ccccc3[N+](=O)[O-])=NO2)o1 (stereo not drawn) | 4.8%
COc1ccccc1N1CCN(C(=O)c2cc(=O)c3cc(C)ccc3o2)CC1 | 17.9%
O=C(CN1CCN(Cc2ccccc2)CC1)Nc1ccc(F)c(F)c1 | 6.7%
O=c1[nH]cnc(O)c1C(c1ccc(F)cc1)c1c(O)nc[nH]c1=O | -4.2%
COc1ccc(-c2csc(NC3OC(=O)c4ccccc43)n2)cc1 (stereo not drawn) | 18.7%
O=C(c1n[nH]c2c1CCC2)N1CCCC(Nc2cccc(F)c2)C1 (stereo not drawn) | -8.3%
Cc1cccc(NC(=O)c2nc(S(=O)(=O)Cc3ccccc3)ncc2Cl)c1 | 88.2% (active)
C/C(=N\N(C)C)c1ccc(OCCOc2ccc([N+](=O)[O-])cc2)cc1 | 2.8%
CCC1CCCCN1C(=O)CSc1nc2c(c(=O)n1C)SC(C)C2 (stereo not drawn) | 0%
CC1CCCN(S(=O)(=O)c2ccc(-c3ccc(=O)[nH]n3)o2)C1 (stereo not drawn) | 2.6%
O=C(C1CCCO1)N1CCC(c2nc3ccccc3[nH]2)CC1 (stereo not drawn) | -5.3%
COc1ccc(NC(=O)c2cccc(NC(=O)c3ccco3)c2)c(OC)c1 | 4.3%
COc1ccc(S(=O)(=O)Nc2ccc3c(c2)OCO3)cc1Cl | 0.7%
CC(=O)c1ccc(Oc2cc(C)nc(-n3nc(C)cc3C)n2)cc1 | 85.4% (active)
CC(=O)Nc1ccc(Nc2c3ccccc3nc3ccccc23)cc1 | 95.3% (active)

Compound | inhibition
Cc1ccc(-n2ncc3c2CC(C)(C)CC3NC(=O)Cc2c(C)noc2C)cc1 (stereo not drawn) | 4%
CCCC(=O)Nc1nc2ccc(NC(=O)c3cccnc3)cc2s1 | 30.2% (active)
COc1ccc(-n2nnnc2-c2nc3ccccc3s2)cc1 | -9%
Fc1ccc(-n2c(Cc3ccccc3)nnc2SCc2nc(-c3ccc(Cl)cc3)no2)cc1 | -0.4%
Cc1nc2nc(C)c(NS(=O)(=O)c3ccc(C(C)(C)C)cc3)c(=O)n2[nH]1 | 1.1%
Cc1cc(C)n2nc(C(=O)NC(C)(C)C)nc2n1 | 3.3%
Cc1c(/C=N\NC(=O)c2cc3ccccc3o2)c2ccccc2n1C | 43.7% (active)
CC(C)=C(NC(=O)c1ccccc1)C(=O)N/N=C(\C)c1ccccc1O | 4%
C[C@@H]1C[C@@H]2O[C@H]2/C=C\C=C\C(=O)Cc2c(Cl)c(O)cc(O)c2C(=O)O1 | 44.5% (active)
Cc1ccc(Nc2nc(N3CCOCC3)nc(N3CCOCC3)n2)cc1Cl | 68.1% (active)
CCC(=O)Nc1ccc(C(=O)NNC(=O)c2ccc(Cl)cc2)cc1 | 2.4%
O=c1ccc2cc(S(=O)(=O)NCCCc3ccccc3)ccc2[nH]1 | -3.7%
O=C(Nc1nnc(C2CC2)s1)c1cc(Cl)sc1Cl | 0.1%
O=C(Nc1ccccc1Cl)Nn1cnnc1 | 0.2%
O=C(Nc1ccccc1Cl)Nc1cccc2cccnc12 | 3.4%
CCSc1nnc(-c2cc3c(s2)-c2ccccc2CC3)o1 | 5.3%
CN1CCN(c2ccc(NC(=O)c3ccccc3)cc2)CC1 | -2.5%
COc1ccc(CNC(=O)C(C)n2nc(C)c3c(C)n(-c4ccccc4)nc3c2=O)c(OC)c1 (stereo not drawn) | 0.3%
NC(=O)c1oc2ccccc2c1NC(=O)CS(=O)(=O)c1ccccc1 | 6.1%
CCc1ccc(CN(C)C(=O)C2CCC(=O)N(Cc3cccc(OC)c3)C2)nc1 (stereo not drawn) | 5.8%
CCOC(=O)CNc1nc(Cl)nc(Nc2ccc(OC)cc2OC)n1 | 6.5%

Source: PubChem BioAssay AID1825 (The Scripps Research Institute Molecular Screening Center, 2009)
